These results are taken from PubChem BioAssay (NCATS).

For assay [1], the target named is Tyrosine-protein kinase Yes (Homo sapiens) (UniProt P07947). Nature of the assay: qHTS for small molecule inhibitors of Yes1 kinase: Primary Screen (AID 686947).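 Also: plate controls were DMSO with enzyme for no effect and no-enzyme DMSO wells for full effect; nearly all actives have a fitted effect of over 60% in size.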 In short, it runs like this: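 ADP-Glo luminescence reports ADP formed by 4 nM Yes1 phosphorylating poly(E4Y) (0.3 mg/mL) with 0.1 mM ATP for 60 min at room temperature, following 20 min compound preincubation; normalised between DMSO wells with and without enzyme.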
Tyrosine-protein kinase Yes (Homo sapiens), sequence (P07947 whole entry, looked up): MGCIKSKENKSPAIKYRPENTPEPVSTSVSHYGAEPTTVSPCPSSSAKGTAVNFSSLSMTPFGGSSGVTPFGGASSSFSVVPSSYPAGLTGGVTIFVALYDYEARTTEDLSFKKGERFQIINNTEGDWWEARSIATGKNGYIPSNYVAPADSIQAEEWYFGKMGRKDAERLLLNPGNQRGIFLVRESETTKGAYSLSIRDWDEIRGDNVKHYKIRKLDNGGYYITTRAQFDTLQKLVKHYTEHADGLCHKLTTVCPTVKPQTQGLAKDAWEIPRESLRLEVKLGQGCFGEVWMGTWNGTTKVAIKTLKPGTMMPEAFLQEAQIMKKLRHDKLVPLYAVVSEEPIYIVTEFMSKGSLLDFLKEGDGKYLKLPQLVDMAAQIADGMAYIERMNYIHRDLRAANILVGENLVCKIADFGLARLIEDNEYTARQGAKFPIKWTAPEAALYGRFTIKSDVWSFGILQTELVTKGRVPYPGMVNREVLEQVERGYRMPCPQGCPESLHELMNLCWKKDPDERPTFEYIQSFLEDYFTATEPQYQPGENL
A general note: In qHTS, concentration-response curves come from the screen itself.

A short description of assay [2]: qHTS for small molecule inhibitors of Yes1 kinase: Counter Assay (AID 686950).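 Also: no kinase present so only ADP-Glo detection of a fixed ADP amount is tested; luminescence from ADP-Glo reporting ADP in a fixed ATP and ADP mixture; 0% = DMSO wells with ATP plus ADP and -100% = ATP-only wells without ADP.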 The essentials: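 ADP-Glo luminescence read after a 60 min room-temperature incubation of compound with an ATP/ADP mix (0.08 mM/0.02 mM) and no kinase, following a 20 min compound preincubation. Signal scaled between ATP+ADP (max) and 0.1 mM ATP-only (min) wells; Tris pH 7.5, Mg2+, DTT.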

Assay [3] in a line: qHTS for compounds that reverse cellular toxicity of Amyloid beta (A-beta) peptide in yeast: LOPAC Validation Assay (AID 720559).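 Also: plate controls were DMSO for no effect and equimolar ferric chloride plus clioquinol rescue for full effect.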 In short, it runs like this:
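Activity is expressed relative to DMSO and an equimolar ferric chloride/clioquinol mix. Compounds were pinned into medium with A-beta-expressing yeast, grown 48 hr at 30 C, then read by absorbance at 600 nm.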

Assay [4] in a line: qHTS for Activators of Parkin Expression: LOPAC Validation Assay (NLuc Reporter) (AID 720572). The essentials:
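Compound effects on Parkin promoter activity were measured as NanoLuc luminescence after 24 h at 37 C. The neuronal reporter line also carried FLuc, which was read first. LOPAC compounds were tested at 7 concentrations, with normalization to DMSO (0%) and positive control (100%).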

The nature of assay [5]: qHTS for Activators of Parkin Expression: LOPAC Validation Assay (FLuc Reporter) (AID 720573). In short, it runs like this: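 A neuronal cell line harbouring FLuc and NLuc reporters behind the Parkin promoter was exposed to compounds for 24 h. Firefly luciferase signal, measured after 10 min with detection reagent, was scaled to DMSO and positive-control wells.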
Assay [6] deals with T1, Hexokinase-4 (Homo sapiens) + Glucokinase regulatory protein (Homo sapiens) (UniProt P35557+Q14397). Briefly: qHTS assay for inhibitors of recombinant human GCK-GKRP interaction: Diaphorase-coupled assay (AID 743205). The essentials:
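Inhibitors of the GCK–GKRP complex relieve GKRP suppression of GCK, detected through a G6PDH–diaphorase cascade reducing resazurin. Human GST-GCK and FLAG-GKRP are used at 10 nM with 5 mM glucose and 0.4 mM ATP.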

Assay [7] addresses T1, Hexokinase-4 (Homo sapiens) + Glucokinase regulatory protein (Homo sapiens). Briefly: qHTS assay for inhibitors of recombinant human GCK-GKRP interaction: ADP-Glo assay (AID 743206).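 Also: plate controls were DMSO plus enzyme for no effect and no enzyme for full effect.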 In short, it runs like this:
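Pin-transferred compounds meet a 15 nM GST-GCK/15 nM FLAG-GKRP/2 uM S6P mix (dispense concentrations). ATP is then added to 0.4 mM final with 5 mM glucose, and the reaction runs 60 min at room temperature. ADP is quantified luminescently.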

Assay [8] has the same target. Briefly: qHTS assay for inhibitors of recombinant human GCK-GKRP interaction: HTRF assay (AID 743207).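 Also: 0% = DMSO with GCK present and -100% = DMSO wells lacking GCK.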 The essentials: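 Steps: dispense GCK–GKRP complex (5 nM each, GST- and FLAG-tagged) with 2 uM S6P; pin in compounds; add XL665/Eu-cryptate-labelled antibodies; incubate 60 min at room temperature; read time-resolved FRET at 665 and 615 nm.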
Assay [9] in a line: qHTS Assay for Identifying Gametocytocidal Compounds (AID 743244). Also: potency is read from the fitted curve at half-maximal effect.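 As to max response: % is scaled to controls: 0 for no effect and ±100 for the full control effect; actives lower the fluorescent signal which means gametocytes are killed.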 Particulars: P. falciparum 3D7 stage III-V gametocytes, alamarBlue, 72 h; max response: stronger effect = lower value. The essentials:
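Viability read-out was resazurin reduction (alamarBlue, 24 h) measured at Ex 525/Em 598 nm. Beforehand, late-stage (III-V) 3D7 P. falciparum gametocytes at 20,000 cells/well were incubated with compound 72 h at 37C under 5% CO2.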

Assay [10] can be described thus: qHTS profiling for inhibitors of Plasmodium falciparum (3D7) proliferation (AID 743322; call rule not given here;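 also: infected erythrocytes exposed to compound for 72 h before lysis; 100% = DMSO vehicle wells and 0% = 0.29 µM artemisinin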). The settings on record: P. falciparum 3D7 proliferation; at 28.7 µM (top of the series) unless noted. The essentials: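 Parasite DNA was quantified by SYBR Green I fluorescence (ex 485, em 535 nm) after overnight lysis in saponin/Triton buffer at room temperature. Cultures at 0.3% parasitemia and 2.5% hematocrit were first exposed to compound for 72 h at 37 C; signals were normalised to artemisinin (0.29 uM) and vehicle wells.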

Assay [11] has as its target Tumor necrosis factor (Homo sapiens) (UniProt P01375). Briefly: qHTS assay to identify small molecules that stimulate Tumor Necrosis Factor-alpha (TNF-alpha) secretion (AID 651757; active = well fitted curve in the direction sought with a large enough effect in the signal ratio; the % refers to the signal ratio; also: 0% is about no effect). The essentials: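 Secreted TNF-alpha quantified by TR-FRET sandwich of two labeled anti-TNF-alpha antibodies, incubated 3 hr at room temperature. Preceded by 17 hr, 37 C compound treatment of THP-1 cells at 3000 cells/well.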

The nature of assay [12]: qHTS assay for environmental chemicals that activate the Aryl hydrocarbon Receptor (AhR) signaling pathway (AID 651777). Also: % of control where 0% means no effect; nearly all actives have a fitted effect of over 15% in size. Particulars: 1A2-DRE human hepatoma cells, luciferase, 24 h; activation: stronger effect = higher value. In short, it runs like this:
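Luminescence (One-Glo, 30 min, room temperature) reports AhR-driven luciferase in stably transfected human hepatoma cells bearing DRE and CYP1A2 promoter. Cells (1,200/well) were treated with compound for 24 hr at 37 C in qHTS format.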

In assay [13] the target is Peroxisome proliferator-activated receptor alpha (Homo sapiens) (UniProt Q07869). Briefly: qHTS assay for small molecule agonists of the peroxisome proliferator-activated receptor alpha (PPARalpha) signaling pathway (AID 651778). Also: % of control where 0% means no effect. The settings on record: PathHunter PPARalpha complementation, chemiluminescence, 6 h; max response: stronger effect = higher value. In short, it runs like this: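 Chemiluminescence from complemented enzyme reported PPARalpha activation in cells after 6 hr of compound treatment at 37 C. The detection reagent was incubated for 60 min at room temperature, and compounds were scored as agonists.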
Peroxisome proliferator-activated receptor alpha (Homo sapiens), sequence (Q07869 whole entry, looked up): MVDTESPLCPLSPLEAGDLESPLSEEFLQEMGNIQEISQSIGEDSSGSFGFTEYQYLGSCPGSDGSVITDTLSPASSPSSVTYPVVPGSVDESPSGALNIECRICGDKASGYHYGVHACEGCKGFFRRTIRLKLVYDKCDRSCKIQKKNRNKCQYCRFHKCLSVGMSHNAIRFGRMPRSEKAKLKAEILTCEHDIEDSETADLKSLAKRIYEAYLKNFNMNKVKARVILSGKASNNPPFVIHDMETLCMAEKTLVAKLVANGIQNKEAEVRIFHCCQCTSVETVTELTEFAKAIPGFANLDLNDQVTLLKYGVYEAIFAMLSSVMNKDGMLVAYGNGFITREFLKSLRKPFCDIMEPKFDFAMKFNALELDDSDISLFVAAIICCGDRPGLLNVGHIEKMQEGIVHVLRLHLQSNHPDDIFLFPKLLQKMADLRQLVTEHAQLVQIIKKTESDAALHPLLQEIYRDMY

Assay [14] has as its target Nuclear receptor ROR-gamma (Homo sapiens) (UniProt P51449). Briefly: qHTS assay for small molecule antagonists of the retinoid-related orphan receptor gamma (ROR-gamma) signaling pathway (AID 651802). Also: potency is read from the fitted curve at half-maximal effect; nearly all actives have a fitted effect of over 60% in size. In short, it runs like this:
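Luminescence (One-Glo, 30 min RT) measured 16 h after compound addition and doxycycline induction at 37C. Reporter: RORE-luciferase under TET-inducible ROR-gamma in CHO cells.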

Assay [15] is described as follows: qHTS assay for small molecule agonists of the antioxidant response element (ARE) signaling pathway measured by Nrf2-dependant transcriptional activity (AID 720636; active = well fitted curve in the direction sought with a large enough effect in the repeat runs; an effect the other way counts as inactive or inconclusive; also: % of control where 0% means no effect). The essentials:
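Nrf2-dependent transcription read as ONE-Glo luciferase signal from ARE-luc HepG2 reporter cells after 16 hr compound treatment at 37 C, 5% CO2, in assay medium with 1% dialyzed FBS.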

A short description of assay [16]: qHTS assay for small molecule antagonists of the retinoid-related orphan receptor gamma (ROR-gamma) signaling pathway - cell viability counter screen (AID 720652; active = well fitted curve in the direction sought with a large enough effect in the repeat runs; an effect the other way counts as inactive or inconclusive;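 also: compound exposure lasted 16 hr before ATP read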; also: potency is read from the fitted curve at half-maximal effect). In short, it runs like this:
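Cytotoxicity counter screen: intracellular ATP (CellTiter-Glo luminescence) measured in the doxycycline-induced CHO RORE-luciferase reporter line after 16 hr compound exposure at 37 C, 5% CO2.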

Assay [17] in a line: qHTS assay for small molecule agonists of the antioxidant response element (ARE) signaling pathway measured by Nrf2-dependant transcriptional activity - cell viability counter screen (AID 720653; active = well fitted curve in the direction sought with a large enough effect in the repeat runs; an effect the other way counts as inactive or inconclusive; also: % is scaled to controls: 0 for no effect and ±100 for the full control effect). Particulars: ARE-bla HepG2 viability, CellTiter-Glo ATP luminescence, 16 h; stronger effect = lower value. The essentials: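 Cytotoxicity counter screen: intracellular ATP quantified by CellTiter-Glo luminescence in the same ARE-bla HepG2 plates, after 16 h compound exposure and a 2 h beta-lactamase substrate step.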

Assay [18] in a line: qHTS assay for cell viability of HEK293 cells (AID 743288). Also: % is scaled to controls: 0 for no effect and ±100 for the full control effect; nearly all actives have a fitted effect of over 50% in size. The settings on record: ATP luminescence (CellTiter-Glo), 18 h, stronger effect = lower value. In short, it runs like this: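 Quantitative high-throughput screen: compounds were pinned onto parental HEK293 cells (2,000 per well) after a minimum 5 h settling at 37 C, incubated 18 h at 37 C, and intracellular ATP measured by luciferase luminescence.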

Assay [19] is described as follows: qHTS assay for cell viability of the p53RE-bla HCT-116 cell line (AID 743292). Also: % is scaled to controls: 0 for no effect and ±100 for the full control effect; nearly all actives have a fitted effect of over 55% in size. The essentials: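 ATP-based luminescent viability (CellTiter-Glo, 30 min RT) after 16 h compound treatment at 37 C of p53RE-bla HCT-116 cells, seeded at 4,000 cells/well and rested 5 h before dosing.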
The nature of assay [20]: qHTS assay to identify small molecules that stimulate interleukin-8 (IL-8) secretion (AID 651758; active = well fitted activation curve with a large enough effect in the signal ratio; the % refers to the signal ratio; also: 0% is about no effect). The essentials: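 Secreted IL-8 measured homogeneously by TR-FRET (two labelled anti-IL-8 antibodies, 1-3 h at room temperature) after a 16 h, 37 C compound treatment of THP-1 cells at 2000 cells/well.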

Where “and” joins values, the source holds several entries; their conditions need not be identical. Equal entries are not always repeated. Inconclusive results are not listed. Calls of active or inactive are those of the source. Unless noted, calls follow the shape of the dose curve; as a rule, active = well fitted curve in the direction sought with a large enough effect; inconclusive = small, poorly fitted or top-dose-only effect, or another doubt; inactive = no such curve, though single readings can be large; an effect the other way counts as inactive or inconclusive. Numbered stars: 1 amine (or outer) side, 2 acyl side, 3 side chain; on linkers, the order of the positions; unused ones are H or OH. Bridge positions count the residues as written; N and C are the ends. Square brackets hold non-standard residues; d marks the D form. Peptide text beside a SMILES is read from it. I, II: the chains in the order shown. Actinocin(9to1) = Cc1c2oc3c(C)ccc(C(=O)[*:1])c3nc-2c(C(=O)[*:2])c(N)c1=O; NMeV = CN[C@H](C(=O)O)C(C)C; Sar = CNCC(=O)O

Tumor necrosis factor (Homo sapiens), sequence (P01375 whole entry, looked up): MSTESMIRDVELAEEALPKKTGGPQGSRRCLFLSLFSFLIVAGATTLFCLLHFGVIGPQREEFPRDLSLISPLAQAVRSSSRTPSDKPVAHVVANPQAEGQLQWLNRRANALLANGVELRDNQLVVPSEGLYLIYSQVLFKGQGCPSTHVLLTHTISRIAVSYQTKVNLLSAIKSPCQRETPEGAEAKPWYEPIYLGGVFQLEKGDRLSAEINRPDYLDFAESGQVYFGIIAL
T1 sequence (P35557 whole entry, looked up): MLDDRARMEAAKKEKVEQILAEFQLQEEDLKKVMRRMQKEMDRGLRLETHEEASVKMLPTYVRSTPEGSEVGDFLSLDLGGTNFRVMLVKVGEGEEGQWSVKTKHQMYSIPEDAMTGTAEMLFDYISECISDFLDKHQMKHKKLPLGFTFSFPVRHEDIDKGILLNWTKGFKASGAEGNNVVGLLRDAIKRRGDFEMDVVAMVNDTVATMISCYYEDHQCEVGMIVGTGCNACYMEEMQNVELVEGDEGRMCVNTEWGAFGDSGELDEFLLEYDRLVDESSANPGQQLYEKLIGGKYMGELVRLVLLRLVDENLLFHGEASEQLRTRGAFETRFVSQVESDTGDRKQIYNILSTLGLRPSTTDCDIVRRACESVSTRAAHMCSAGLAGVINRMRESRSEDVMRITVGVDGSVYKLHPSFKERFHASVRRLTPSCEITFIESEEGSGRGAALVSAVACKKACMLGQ
T1 sequence (Q14397 whole entry, looked up): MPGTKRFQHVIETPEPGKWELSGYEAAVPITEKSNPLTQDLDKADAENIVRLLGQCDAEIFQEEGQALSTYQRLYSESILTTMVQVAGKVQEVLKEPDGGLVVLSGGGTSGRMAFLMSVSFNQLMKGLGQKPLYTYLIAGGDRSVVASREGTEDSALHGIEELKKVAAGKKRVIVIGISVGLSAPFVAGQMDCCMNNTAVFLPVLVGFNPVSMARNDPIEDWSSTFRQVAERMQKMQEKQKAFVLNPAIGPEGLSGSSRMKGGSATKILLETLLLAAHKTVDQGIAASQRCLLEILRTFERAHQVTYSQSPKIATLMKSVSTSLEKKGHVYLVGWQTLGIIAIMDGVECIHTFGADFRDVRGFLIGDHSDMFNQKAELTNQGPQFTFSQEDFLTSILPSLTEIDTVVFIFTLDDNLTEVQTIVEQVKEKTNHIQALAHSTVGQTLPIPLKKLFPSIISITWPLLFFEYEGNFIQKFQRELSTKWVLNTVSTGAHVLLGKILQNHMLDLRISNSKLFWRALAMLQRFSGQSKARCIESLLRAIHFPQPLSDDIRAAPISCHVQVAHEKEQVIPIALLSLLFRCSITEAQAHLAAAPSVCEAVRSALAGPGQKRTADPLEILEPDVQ
Nuclear receptor ROR-gamma (Homo sapiens), sequence (P51449 whole entry, looked up): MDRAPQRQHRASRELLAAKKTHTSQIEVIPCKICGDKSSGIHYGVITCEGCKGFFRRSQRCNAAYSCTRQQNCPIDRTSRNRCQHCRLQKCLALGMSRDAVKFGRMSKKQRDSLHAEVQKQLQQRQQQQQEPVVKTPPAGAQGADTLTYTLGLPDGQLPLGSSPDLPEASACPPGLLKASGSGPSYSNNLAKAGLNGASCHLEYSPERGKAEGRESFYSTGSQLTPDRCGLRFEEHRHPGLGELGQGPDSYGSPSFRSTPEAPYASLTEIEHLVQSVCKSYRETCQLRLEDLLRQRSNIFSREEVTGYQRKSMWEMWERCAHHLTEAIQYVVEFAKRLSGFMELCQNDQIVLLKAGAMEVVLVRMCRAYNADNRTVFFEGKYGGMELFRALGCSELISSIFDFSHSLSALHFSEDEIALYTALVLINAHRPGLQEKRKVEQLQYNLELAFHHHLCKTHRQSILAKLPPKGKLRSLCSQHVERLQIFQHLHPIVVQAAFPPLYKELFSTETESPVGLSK

For the molecule `COc1cc2c(cc1O)CC[C@@H]1[C@@H]2CC[C@]2(C)[C@@H](O)CC[C@@H]12`, the molecule was called inactive in [1], in [2], in assay [3], in assay [4], in assay [5] and in assay [6]. The result in [7] and in assay [8] was inactive. Moreover, in [9], the max response was -20.1% (inactive) and 26.1% (inactive). For the same molecule, the remaining parasite growth % (stronger effect = lower value) in assay [10] was 90.1% and 79.2%.

With `NC(=NCCCCCCN=C(N)/N=C(\N)Nc1ccc(Cl)cc1)/N=C(\N)Nc1ccc(Cl)cc1`, the molecule was classed as inactive in assay [11]. In addition, the activation in assay [12] is 2.77% (inactive) and -7.14% (inactive) and -8.81% (inactive). Moreover, the max response in assay [13] was 3.51% (inactive) and 6.34% (inactive) and -1.99% (inactive); in assay [17] it was -4.14% (inactive); in assay [18] it was -23.7% (inactive) and -11.7% (inactive) and -27.9% (inactive). The Potency in [14] was 26.6 µM (active); in [16] it was 42.2 µM (active); in assay [9] it was 7.08 µM (active). In [15], the Potency entry is “inactive”.

Regarding `C[C@H]1C[C@H]2[C@@H]3CCC4=CC(=O)C=C[C@]4(C)[C@@]3(Cl)[C@@H](O)C[C@]2(C)[C@@]1(O)C(=O)CO`, the activation in assay [12] is 0.38% (inactive). Moreover, the max response in assay [13] is 3.36% (inactive); in [17] it was -20.4% (inactive); in [9] it was 3.92% (inactive); in [18], -18.8% (inactive). Moreover, the Potency entry in [15] was “inactive”. Further, in [19], the molecule was called inactive.

Turning to `COC1=CC(=O)C[C@@H](C)[C@]12Oc1c(Cl)c(OC)cc(OC)c1C2=O`, the Potency result in assay [20], in assay [15] and in assay [16] was “inactive” throughout. Further, the activation in assay [12] is 0.113% (inactive). For the same molecule, the max response was 2.03% (inactive) in [13], 2.34% (inactive) in [17], 1.7% (inactive) in assay [9] and -14.5% (inactive) in assay [18]. For the same molecule, the molecule was called inactive in assay [19].

Consider `Cc1c2oc3c(C)ccc(C(=O)N[C@@H]4C(=O)N[C@H](C(C)C)C(=O)N5CCC[C@H]5C(=O)N(C)CC(=O)N(C)[C@@H](C(C)C)C(=O)O[C@@H]4C)c3nc-2c(C(=O)N[C@@H]2C(=O)N[C@H](C(C)C)C(=O)N3CCC[C@H]3C(=O)N(C)CC(=O)N(C)[C@@H](C(C)C)C(=O)O[C@@H]2C)c(N)c1=O` (I: T[dV]P[Sar][NMeV] / II: T[dV]P[Sar][NMeV]; ester I:1-I:C, II:1-II:C; linker I:N-II:N via Actinocin(9to1)), for which the call in assay [11] and in assay [19] was inactive. Besides, the activation in assay [12] is 1.62% (inactive) and 1.67% (inactive). Further, the max response in [13] was -5.12% (inactive) and -0.626% (inactive); in assay [17], -29.7% (inactive) and -9.89% (inactive). Moreover, the Potency in assay [14] is 0.0266 µM (active); in assay [16], 0.106 µM (active); in assay [9], 0.0708 µM (active).

As for `CC/C(=C(/CC)c1ccc(O)cc1)c1ccc(O)cc1`, the molecule was classed as inactive in assay [11] and in [19]. Further, in assay [12], the activation was -2.75% (inactive) and -1.46% (inactive). Moreover, the max response is -0.699% (inactive) and -4.24% (inactive) in assay [13]; 6.27% (inactive) and -6.2% (inactive) in assay [17]; 26.7% (inactive) in assay [9]; -28.4% (inactive) and -12.5% (inactive) in assay [18]. Further, in [15], the Potency result was “inactive”.
